Among the data in PubChem BioAssay (NCI) are growth values, retold here.

What all share (assay): NCI-60 one-dose screen, 48 h (100 = growth as untreated, 0 = no growth, -100 = all killed)
Holding throughout (details): 10 µM unless noted

Experiment [1] relates to NCI-H23 lung.
Experiment [2] concerns NCI-H226 lung.
For experiment [3], the system named is NCI-H322M lung.
The test system of experiment [4] is HOP-62 NSCLC.
Experiment [5] relates to NCI-H460 lung.
Experiment [6] concerns HOP-92 NSCLC.
In experiment [7] the test system is NCI-H522 lung.
Experiment [8] has as its system A549/ATCC NSCLC.
Experiment [9] concerns 786-0 renal.
In experiment [10] the test system is DU-145 prostate.
The test system of experiment [11] is K-562 leukemia.
Experiment [12] deals with MDA-MB-231 breast.
Experiment [13] concerns RXF 393 renal.
Experiment [14] deals with SF-268 CNS.
Experiment [15] has as its system SF-295 CNS.
Experiment [16] deals with SF-539 CNS.
Experiment [17] relates to UACC-257 melanoma.
Experiment [18] deals with M14 melanoma.
Experiment [19] has as its system MALME-3M melanoma.

About 83,000 compounds went through this panel and 20% of them were active in at least one assay; those are over-represented in the sample as a whole.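 Cells were grown in 96-well plates and exposed to the test compound at a single concentration for 48 hours; results are reported as percent growth, with values below 10 considered active.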 A number with no mark means an inactive call. The source made the active and inactive calls.

Turning to `O=C1CSC(c2ccccc2)N1c1ccccc1` (stereo not drawn), the growth is 99.7% in experiment [1]; 96.2% in experiment [2]; 90.4% in [3]; 116% in experiment [4]; 103% in experiment [5]; 82.4% in [6]. For the same compound, the growth in experiment [7] was 104%; in experiment [8], 103%; in experiment [9], 105%; in experiment [10], 107%; in experiment [11] it was 107%; in [12], 103%. The growth in experiment [13] is 95.8%; in experiment [14] it was 105%; in experiment [15], 96.6%; in experiment [16], 108%; in [17], 101%; in [18] it was 99.5%.
Take `COc1cc(-c2ncn(/C=C\c3nnco3)n2)cc(C(F)(F)F)c1`: the growth in experiment [1] was 26.6%; in experiment [2] it was -0.243% (active); in [3], 8.72% (active); in experiment [4], 39.8%; in experiment [5], 0.25% (active); in [6], 61.4%. Further, the growth is -11.4% (active) in experiment [7]; 16.7% in experiment [8]; 5.1% (active) in experiment [9]; 18.4% in experiment [10]; 6.9% (active) in experiment [11]; 2.52% (active) in experiment [19]. For the same compound, the growth in [13] is -26.2% (active); in experiment [14], 10.9%; in experiment [15], 53.6%; in experiment [16], 6.11% (active); in [17], 53%.
As to `c1ccc2[nH]c(SSc3nc4ncncc4[nH]3)nc2c1`, the growth in experiment [1] was 32.1%; in [2], 57.6%; in experiment [3], 73.5%; in experiment [4], 21.2%; in [5], 42.7%; in experiment [6], 27.5%. The growth in experiment [7] is 35.6%; in experiment [8], 80%; in experiment [9], 16%; in experiment [10] it was 29.5%; in [11], 17.1%; in experiment [12] it was 36.1%. Besides, the growth in [13] is 64.7%; in [14], 30.1%; in [15] it was -39% (active); in [16], 8.16% (active); in experiment [17], 42%; in [18], 8.49% (active).
With `O=C1CSC(c2ccc(O)cc2)N1c1nnc(Cn2cnnc2)o1` (stereo not drawn), the growth in experiment [1] is 100%; in experiment [2], 98.6%; in experiment [3], 95.8%; in [4] it was 99.8%; in [5], 115%; in experiment [6] it was 71.9%. Further, the growth in experiment [7] is 99.1%; in experiment [8], 90.3%; in [9], 94.1%; in [10], 93.3%; in experiment [11] it was 45.3%; in experiment [19], 54.1%. Besides, the growth in [12] is 94.8%; in experiment [14] it was 70.3%; in experiment [15] it was 38.6%; in [16] it was 97.6%; in experiment [17], 96.9%; in experiment [18] it was 94.6%.
For `Cc1c(C(=O)O)nnn1-c1nccs1`, the growth in [1] is 94.5%; in [2], 95.9%; in [3] it was 99.8%; in [4], 84.1%; in [5], 98.5%; in experiment [6] it was 82.4%. Also, the growth in [7] was 77.9%; in experiment [8] it was 79.2%; in [9], 97.1%; in experiment [10], 104%; in experiment [19] it was 102%; in experiment [12] it was 91.6%. Besides, the growth was 112% in [13]; 102% in [14]; 101% in [15]; 92% in [16]; 80.8% in [17].
As to `O=C1Nc2ccccc2SC1c1ccccc1Cl` (stereo not drawn), the growth is 102% in experiment [1]; 104% in experiment [2]; 95.6% in [3]; 96.3% in experiment [4]; 116% in [5]; 69.2% in [6]. The growth in experiment [7] is 103%; in experiment [8], 90%; in experiment [9], 97.5%; in experiment [10], 108%; in [11] it was 41.2%; in [19] it was 81.9%. Also, the growth in experiment [12] is 98.9%; in [14] it was 87.8%; in experiment [15], 58.2%; in [16], 109%; in experiment [17] it was 100%; in [18] it was 93.7%.
As to `Cc1ccc(-n2nnc(C3=NCCc4c3[nH]c3ccc(Cl)cc43)c2C)cc1`, the growth in [1] is 80.6%; in experiment [2], 76.2%; in experiment [3], 85%; in [4], 72.2%; in experiment [5], 72.5%; in experiment [6] it was 76.4%. In addition, the growth in experiment [7] is 30.9%; in experiment [8], 41.3%; in [9], 78.2%; in experiment [10], 87.3%; in experiment [19], 98.3%; in experiment [12], 80.4%. Moreover, the growth in experiment [13] was 102%; in [14], 80.6%; in [15] it was 70.6%; in experiment [16], 92.9%; in experiment [17], 57.9%.
Regarding `COc1ccc(CN2C(=O)/C(=C\c3cc(OC)c(OC)c(OC)c3)c3ccccc32)cc1`, the growth in experiment [1] is -8.08% (active); in experiment [2] it was 11.8%; in [3], 19.6%; in experiment [4] it was -33% (active); in experiment [5] it was -53% (active); in [6], 0.884% (active). The growth was -54.1% (active) in experiment [7]; 9.31% (active) in experiment [8]; 1.15% (active) in experiment [9]; 9.87% (active) in [10]; 5.28% (active) in experiment [11]; 5.55% (active) in experiment [12]. In addition, the growth in experiment [13] is -69.6% (active); in experiment [14], 10.4%; in experiment [15] it was -46% (active); in [16] it was -84.9% (active); in experiment [17], -9.5% (active); in experiment [18], -32% (active).
With `O=c1oc2ccc(Cl)cc2cc1-c1cs/c(=N/N=C\c2ccc(Cl)cc2)n1/N=C/c1ccc(Cl)cc1`, the growth in [1] is 99.7%; in experiment [2], 102%; in [3], 97.9%; in experiment [4], 109%; in experiment [5], 105%; in experiment [6], 98%. For the same compound, the growth in [7] is 75.2%; in experiment [8], 89.3%; in [9] it was 97.9%; in experiment [10] it was 108%; in [19], 98.9%; in experiment [12] it was 101%. For the same compound, the growth in experiment [13] was 113%; in experiment [14], 104%; in [15] it was 108%; in experiment [16], 107%; in [17], 95.1%.
